{"source": "the supplement of paper PMC8728848", "binders": {"B1": {"name": "SspB A3vp1 (Streptococcus gordonii), Q54186 (protein)", "chain": "MTNEADYQAKLAAYQTELARVQKANADAKATYEKAVEDNKAKNAAIKAENEEIKQRNAVAKTDYEAKLAKYEADLAKYKKEFAAYTAALAEAESKKKQDGYLSEPRSQSLNFKSEPNAIRTIDSSVHQYGQQELDALVKSWGISPTNPDRKKSRAYSYFNAINSNNTYAKLVLEKDKPVDVTYTGLKNSSFNGKKISKVVYTYTLKETGFNDGTKMTMFASSDPTVTAWYNDYFTSTNINVKVKFYDEEGQLMNLTGGLVNFSSLNRGNGSGAIDKDAIESVRNFNGRYIPISGSSIKIHENNSAYADSSNAEKSLGARWNTSEWDTTSSPNNWYGAIVGEITQSEISFNMASSKSGNIWFAFNSNINAIGVPTKPVAPTAPTQPMYETEKPLEPAPVAPSYENEPTPPVKTPDQPEPSKPAAALEHHHHHH"}}, "assay_in_all_cases": "glycan array binding signal (z-score within array); higher = stronger binding", "settings_in_all_cases": "glycan notation: IUPAC condensed, linker removed", "key": {"[1]": {"biological_target": "Gal3S(b1-3)GalNAc", "outline": "(§1)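 Arrays were curated from the Consortium for Functional Glycomics database, 3228 in total, and kept only where the protein sequence was available. Binding is expressed as a within-array Z-score. This score was averaged across arrays of the same protein sequence at different concentrations or buffers and across linkers, and negative values can be read as non-binding.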"}, "[2]": {"biological_target": "Gal3S6S(b1-4)GlcNAc", "outline": "as §1"}, "[3]": {"biological_target": "Gal4S(b1-4)GlcNAc", "outline": "as §1"}, "[4]": {"biological_target": "Gal6S(b1-4)GlcNAc", "outline": "as §1"}, "[5]": {"biological_target": "GalNAc(b1-3)Gal", "outline": "as §1"}, "[6]": {"biological_target": "GalNAc(b1-3)Gal(a1-6)Gal(b1-4)Glc", "outline": "as §1"}, "[7]": {"biological_target": "GalNAc6S(b1-4)GlcNAc", "outline": "as §1"}, "[8]": {"biological_target": "Glc(a1-4)Glc(a1-4)Glc(a1-4)Glc", "outline": "as §1"}, "[9]": {"biological_target": "GlcA3S(b1-3)Gal(b1-4)GlcNAc(b1-2)Man", "outline": "as §1"}, "[10]": {"biological_target": "GlcNAc(a1-3)Gal(b1-4)GlcNAc", "outline": "as §1"}, "[11]": {"biological_target": "GlcNAc(a1-4)Gal(b1-4)GlcNAc", "outline": "as §1"}, "[12]": {"biological_target": "GlcNAc(b1-2)[GlcNAc(b1-6)]Man(a1-6)[GlcNAc(b1-4)][GlcNAc(b1-2)Man(a1-3)]Man(b1-4)GlcNAc(b1-4)GlcNAc", "outline": "as §1"}, "[13]": {"biological_target": "GlcNAc(b1-3)Fuc", "outline": "as §1"}, "[14]": {"biological_target": "GlcNAc(b1-3)Gal(b1-4)GlcNAc(b1-3)Gal(b1-4)GlcNAc(b1-2)Man(a1-3)[GlcNAc(b1-3)Gal(b1-4)GlcNAc(b1-3)Gal(b1-4)GlcNAc(b1-2)Man(a1-6)]Man(b1-4)GlcNAc(b1-4)[Fuc(a1-6)]GlcNAc", "outline": "as §1"}, "[15]": {"biological_target": "GlcNAc(b1-3)Gal(b1-4)GlcNAc(b1-3)Gal(b1-4)GlcNAc(b1-3)Gal(b1-4)GlcNAc(b1-2)[GlcNAc(b1-3)Gal(b1-4)GlcNAc(b1-3)Gal(b1-4)GlcNAc(b1-3)Gal(b1-4)GlcNAc(b1-6)]Man(a1-6)[GlcNAc(b1-3)Gal(b1-4)GlcNAc(b1-3)Gal(b1-4)GlcNAc(b1-3)Gal(b1-4)GlcNAc(b1-2)Man(a1-3)]Man(b1-4)GlcNAc(b1-4)[Fuc(a1-6)]GlcNAc", "outline": "as §1"}, "[16]": {"biological_target": "Kdn(a2-3)Gal(b1-3)GlcNAc", "outline": "as §1"}, "[17]": {"biological_target": "Man(a1-2)Man(a1-3)[Man(a1-2)Man(a1-6)]Man", "outline": "as §1"}, "[18]": {"biological_target": "Neu5Ac(a2-3)Gal", "outline": "as §1"}, "[19]": {"biological_target": "Neu5Ac(a2-3)Gal(b1-3)GalNAc6S", "outline": "as §1"}, "[20]": {"biological_target": "Neu5Ac(a2-3)Gal(b1-4)GlcNAc(b1-2)Man", "outline": "as §1"}, "[21]": {"biological_target": "Neu5Ac(a2-3)Gal(b1-4)GlcNAc(b1-3)Gal", "outline": "as §1"}, "[22]": {"biological_target": "Neu5Ac(a2-3)Gal(b1-4)GlcNAc(b1-3)Gal(b1-4)GlcNAc(b1-2)Man(a1-3)[Neu5Ac(a2-3)Gal(b1-4)GlcNAc(b1-3)Gal(b1-4)GlcNAc(b1-2)Man(a1-6)]Man(b1-4)GlcNAc(b1-4)GlcNAc", "outline": "as §1"}, "[23]": {"biological_target": "Neu5Ac(a2-3)Gal(b1-4)GlcNAc(b1-3)GalNAc", "outline": "as §1"}, "[24]": {"biological_target": "Neu5Ac(a2-3)Gal(b1-4)GlcNAc6S", "outline": "as §1"}, "[25]": {"biological_target": "Neu5Ac(a2-3)Gal(b1-4)[Fuc(a1-3)]GlcNAc(b1-6)[Neu5Ac(a2-3)Gal(b1-3)]GalNAc", "outline": "as §1"}, "[26]": {"biological_target": "Neu5Ac(a2-6)Gal(b1-4)GlcNAc(b1-3)Gal(b1-4)GlcNAc(b1-3)Gal(b1-4)GlcNAc(b1-2)Man(a1-3)[Neu5Ac(a2-6)Gal(b1-4)GlcNAc(b1-3)Gal(b1-4)GlcNAc(b1-3)Gal(b1-4)GlcNAc(b1-2)Man(a1-6)]GalNAc", "outline": "as §1"}, "[27]": {"biological_target": "Neu5Ac(a2-6)Gal(b1-4)GlcNAc6S", "outline": "as §1"}, "[28]": {"biological_target": "Neu5Ac(a2-8)Neu5Ac", "outline": "as §1"}, "[29]": {"biological_target": "Neu5Ac(a2-8)Neu5Ac(a2-3)Gal(b1-4)GlcNAc", "outline": "as §1"}, "[30]": {"biological_target": "Neu5Ac(a2-8)Neu5Ac(a2-3)[GalNAc(b1-4)]Gal(b1-4)Glc", "outline": "as §1"}}, "note": "The sample as a whole holds a higher share of the strongest signals than the screen did."}
{"binder": "B1", "values": [{"measurement": "glycan array binding signal (z-score)", "setting": "[1]", "value": 0.06}, {"measurement": "glycan array binding signal (z-score)", "setting": "[2]", "value": -0.52}, {"measurement": "glycan array binding signal (z-score)", "setting": "[3]", "value": 0.061}, {"measurement": "glycan array binding signal (z-score)", "setting": "[4]", "value": -0.624}, {"measurement": "glycan array binding signal (z-score)", "setting": "[5]", "value": 0.001}, {"measurement": "glycan array binding signal (z-score)", "setting": "[6]", "value": 0.652}, {"measurement": "glycan array binding signal (z-score)", "setting": "[7]", "value": -0.623}, {"measurement": "glycan array binding signal (z-score)", "setting": "[8]", "value": -0.964}, {"measurement": "glycan array binding signal (z-score)", "setting": "[9]", "value": -1.19}, {"measurement": "glycan array binding signal (z-score)", "setting": "[10]", "value": -0.25}, {"measurement": "glycan array binding signal (z-score)", "setting": "[11]", "value": -0.84}, {"measurement": "glycan array binding signal (z-score)", "setting": "[12]", "value": -0.233}, {"measurement": "glycan array binding signal (z-score)", "setting": "[13]", "value": -0.426}, {"measurement": "glycan array binding signal (z-score)", "setting": "[14]", "value": 1.62}, {"measurement": "glycan array binding signal (z-score)", "setting": "[15]", "value": -0.133}, {"measurement": "glycan array binding signal (z-score)", "setting": "[16]", "value": -0.933}, {"measurement": "glycan array binding signal (z-score)", "setting": "[17]", "value": -0.889}, {"measurement": "glycan array binding signal (z-score)", "setting": "[18]", "value": -0.167}, {"measurement": "glycan array binding signal (z-score)", "setting": "[19]", "value": -0.287}, {"measurement": "glycan array binding signal (z-score)", "setting": "[20]", "value": 1.88}, {"measurement": "glycan array binding signal (z-score)", "setting": "[21]", "value": -0.803}, {"measurement": "glycan array binding signal (z-score)", "setting": "[22]", "value": 3.69}, {"measurement": "glycan array binding signal (z-score)", "setting": "[23]", "value": -0.47}, {"measurement": "glycan array binding signal (z-score)", "setting": "[24]", "value": -0.678}, {"measurement": "glycan array binding signal (z-score)", "setting": "[25]", "value": 5.21}, {"measurement": "glycan array binding signal (z-score)", "setting": "[26]", "value": 1.36}, {"measurement": "glycan array binding signal (z-score)", "setting": "[27]", "value": -0.165}, {"measurement": "glycan array binding signal (z-score)", "setting": "[28]", "value": -0.582}, {"measurement": "glycan array binding signal (z-score)", "setting": "[29]", "value": -1.25}, {"measurement": "glycan array binding signal (z-score)", "setting": "[30]", "value": -0.166}]}
